This passage reports growth results from PubChem BioAssay (NCI).

This is part of a sample that, as a whole, favours compounds with a hit. Of some 83,000 tested, about 20% had one in any assay.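 Testing used 96-well plates and a 48-hour single-concentration exposure. Example: -40 means 40% of the starting cells died.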 A number with no mark means an inactive call. The source made the active and inactive calls. How the source made its calls: active means growth percent below 10; inactive means the rest.

The first experiment concerns PC-3 prostate. Nature of the experiment: NCI-60 one-dose screen, 48 h (100 = growth as untreated, 0 = no growth, -100 = all killed). To be noted: 10 µM unless noted.
With `CC(=O)Nc1ccc(/C=C2\SC(=S)N(/C=C(\C(C)=O)C(N)=O)C2=O)cc1`, the growth is 78.5%.

For `C=CCC(OC(C)=O)c1ccc(C(C)C)cc1` (configuration not stated), the growth is 99.1%.

Take `CCOc1ccc2c(c1)c(C)cc(C)[n+]2CC`: the growth was 48.7%.

Turning to `CCOC(=O)C(COS(C)(=O)=O)(COS(C)(=O)=O)C(=O)OCC`, the growth is 98.5%.

Consider `CC(=O)NC(O)C(Cl)Cl` (configuration not stated), for which the growth was 96.4%.

With `Cc1cc2c3ccc(C)[n+](C)c3ccc2n1C`, the growth was 8.69% (active).

In the case of `O=C(CC(CC(=O)c1ccccc1)c1ccccn1)c1ccccc1`, the growth was 85.1%.

Turning to `CCOC(=O)C1(N)CCCCC1`, the growth is 96.6%.

Regarding `C=C(OC(C)=O)c1ccccc1`, the growth is 79.4%.

As for `COc1cccc(C(=O)NNC(=O)c2cccc3ccccc23)c1`, the growth was 106%.

For `O=Cc1ccc(F)cc1`, the growth is 101%.

With `Clc1ccc(C(SCc2ccccc2)SCc2ccccc2)cc1`, the growth was 85.9%.

`C=COC(=O)CCOCC(CC)CCCC` (configuration not stated): the growth is 98.2%.

In the case of `NC(=S)c1c(N)n(C2OC(CO)C(O)C2O)c2ncnc(N)c12` (configuration not stated), the growth is -10.1% (active).

Turning to `CCCCc1ccc2nc(NC(=O)OC)[nH]c2c1`, the growth was 22.5%.

For `CC(=O)C1C(=O)C(=O)N(c2cccc([N+](=O)[O-])c2)C1=O` (configuration not stated), the growth is 98.2%.

With `Cc1cccnc1NC1OC(=O)c2ccccc21` (configuration not stated), the growth was 114%.

In the case of `CSc1nc2[nH]ncc2c(=O)[nH]1`, the growth is 107%.

The test system of another experiment is SK-MEL-5 melanoma. The description is as above. To be noted: 10 µM unless noted.
With `N#CCCN1C(=O)CCC1C(=O)O` (configuration not stated), the growth is 110%.

Turning to `Cc1c(-c2ccc(C3CCCCC3)cc2)nc2ccc(F)cc2c1C(=O)O`, the growth was 32.9%.

Consider `O=C(OCc1ccccc1)n1nnc2ccccc21`, for which the growth was 105%.

Consider `CCOC(=O)Nc1nccs1`, for which the growth is 99.5%.

Regarding `CCC(/C=C\C(C)=O)CC`, the growth was 102%.

Regarding `OCC(O)COc1ccc(Cl)cc1Cl` (configuration not stated), the growth is 109%.

`CSc1nsc(N)n1`: the growth is 101%.

In the case of `CC(=O)Nc1ncc(S(=O)(=O)c2ccc([N+](=O)[O-])cc2)s1`, the growth is 113%.

Turning to `Cc1ccc(N2C(=O)c3cccc4c(N)c(S(=O)(=O)O)cc(c34)C2=O)cc1`, the growth is 102%.

As for `Oc1cccnc1CN1CCCC1`, the growth is 99.8%.

For the compound `CC(C)c1ccc(C(=O)OCCCl)cc1`, the growth was 100%.

As to `CCOP(=O)(OCC)/C(=C\N1C(=O)CC(=O)NC1=S)C(=O)OC`, the growth is 99%.

Turning to `Cc1cc2c(C(C)C)c(O)c(O)c(C=Nc3ccccc3[N+](=O)[O-])c2c(O)c1-c1c(C)cc2c(C(C)C)c(O)c(O)c(C=Nc3ccccc3[N+](=O)[O-])c2c1O`, the growth is 96.2%.

For the compound `COc1ccc(/C=N/NC(=O)COCC(=O)N/N=C/c2ccc(OC)cc2)cc1`, the growth was 97.9%.

For the compound `CCOC(=O)CSCCC#N`, the growth was 111%.

With `CCCCCCCCNC(=O)C(C)C`, the growth was 103%.

For `C1=NCCc2ccccc21`, the growth was 95.3%.

Regarding `O=[N+]([O-])c1ccc(-c2nc(N(CCO)CCO)c3ccccc3n2)o1`, the growth is -99% (active).

In the case of `Cc1cc(CO)c(O)c(CO)c1`, the growth is 108%.

In the case of `CC(=O)Nc1ccc(/C=C2\SC(=S)N(/C=C(\C(C)=O)C(N)=O)C2=O)cc1`, the growth was 88.7%.

Turning to `C=CCC(OC(C)=O)c1ccc(C(C)C)cc1` (configuration not stated), the growth was 117%.

With `CCOc1ccc2c(c1)c(C)cc(C)[n+]2CC`, the growth is 78.3%.

For `CCOC(=O)C(COS(C)(=O)=O)(COS(C)(=O)=O)C(=O)OCC`, the growth is 109%.

In the case of `CC(=O)NC(O)C(Cl)Cl` (configuration not stated), the growth is 102%.

Regarding `Cc1cc2c3ccc(C)[n+](C)c3ccc2n1C`, the growth is 48.2%.

As for `O=C(CC(CC(=O)c1ccccc1)c1ccccn1)c1ccccc1`, the growth was 95.4%.

For the compound `CCOC(=O)C1(N)CCCCC1`, the growth is 106%.

Regarding `C=C(OC(C)=O)c1ccccc1`, the growth is 101%.

In the case of `COc1cccc(C(=O)NNC(=O)c2cccc3ccccc23)c1`, the growth was 107%.

Regarding `O=Cc1ccc(F)cc1`, the growth was 99.8%.

With `Clc1ccc(C(SCc2ccccc2)SCc2ccccc2)cc1`, the growth was 98.8%.

For `C=COC(=O)CCOCC(CC)CCCC` (configuration not stated), the growth was 107%.

As to `NC(=S)c1c(N)n(C2OC(CO)C(O)C2O)c2ncnc(N)c12` (configuration not stated), the growth is -77.5% (active).

`CCCCc1ccc2nc(NC(=O)OC)[nH]c2c1`: the growth is -49.2% (active).

Consider `CC(=O)C1C(=O)C(=O)N(c2cccc([N+](=O)[O-])c2)C1=O` (configuration not stated), for which the growth was 107%.

On to `Cc1cccnc1NC1OC(=O)c2ccccc21` (configuration not stated), for which the growth was 105%.

Turning to `CSc1nc2[nH]ncc2c(=O)[nH]1`, the growth was 92.8%.

Another experiment relates to UACC-62 melanoma. The experiment is described as above. The settings on record: 10 µM unless noted.
`N#CCCN1C(=O)CCC1C(=O)O` (configuration not stated): the growth is 105%.

Turning to `Cc1c(-c2ccc(C3CCCCC3)cc2)nc2ccc(F)cc2c1C(=O)O`, the growth is 43.3%.

In the case of `O=C(OCc1ccccc1)n1nnc2ccccc21`, the growth is 94.4%.

On to `CCOC(=O)Nc1nccs1`, for which the growth is 99.7%.

Take `CCC(/C=C\C(C)=O)CC`: the growth was 106%.

As for `OCC(O)COc1ccc(Cl)cc1Cl` (configuration not stated), the growth was 96.6%.

In the case of `CSc1nsc(N)n1`, the growth is 93.1%.

Turning to `CC(=O)Nc1ncc(S(=O)(=O)c2ccc([N+](=O)[O-])cc2)s1`, the growth was 102%.

`Cc1ccc(N2C(=O)c3cccc4c(N)c(S(=O)(=O)O)cc(c34)C2=O)cc1`: the growth was 97.4%.

On to `Oc1cccnc1CN1CCCC1`, for which the growth is 102%.

On to `CC(C)c1ccc(C(=O)OCCCl)cc1`, for which the growth was 110%.

Turning to `CCOP(=O)(OCC)/C(=C\N1C(=O)CC(=O)NC1=S)C(=O)OC`, the growth is 98.6%.

In the case of `Cc1cc2c(C(C)C)c(O)c(O)c(C=Nc3ccccc3[N+](=O)[O-])c2c(O)c1-c1c(C)cc2c(C(C)C)c(O)c(O)c(C=Nc3ccccc3[N+](=O)[O-])c2c1O`, the growth was 96.5%.

With `COc1ccc(/C=N/NC(=O)COCC(=O)N/N=C/c2ccc(OC)cc2)cc1`, the growth is 101%.

Take `CCOC(=O)CSCCC#N`: the growth was 99.3%.

As for `CCCCCCCCNC(=O)C(C)C`, the growth was 96%.

For `C1=NCCc2ccccc21`, the growth was 114%.

On to `O=[N+]([O-])c1ccc(-c2nc(N(CCO)CCO)c3ccccc3n2)o1`, for which the growth is -71.6% (active).

For `Cc1cc(CO)c(O)c(CO)c1`, the growth is 104%.

Take `CC(=O)Nc1ccc(/C=C2\SC(=S)N(/C=C(\C(C)=O)C(N)=O)C2=O)cc1`: the growth was 87.6%.

In the case of `C=CCC(OC(C)=O)c1ccc(C(C)C)cc1` (configuration not stated), the growth was 105%.

`CCOc1ccc2c(c1)c(C)cc(C)[n+]2CC`: the growth is 92.8%.

As for `CCOC(=O)C(COS(C)(=O)=O)(COS(C)(=O)=O)C(=O)OCC`, the growth was 103%.

As to `CC(=O)NC(O)C(Cl)Cl` (configuration not stated), the growth is 106%.

As to `Cc1cc2c3ccc(C)[n+](C)c3ccc2n1C`, the growth was 78.9%.

As for `O=C(CC(CC(=O)c1ccccc1)c1ccccn1)c1ccccc1`, the growth was 87.2%.

As for `CCOC(=O)C1(N)CCCCC1`, the growth was 105%.

Turning to `C=C(OC(C)=O)c1ccccc1`, the growth is 97%.

Turning to `COc1cccc(C(=O)NNC(=O)c2cccc3ccccc23)c1`, the growth is 128%.

On to `O=Cc1ccc(F)cc1`, for which the growth was 102%.

Regarding `Clc1ccc(C(SCc2ccccc2)SCc2ccccc2)cc1`, the growth was 82.1%.

On to `C=COC(=O)CCOCC(CC)CCCC` (configuration not stated), for which the growth was 99.5%.

On to `NC(=S)c1c(N)n(C2OC(CO)C(O)C2O)c2ncnc(N)c12` (configuration not stated), for which the growth is -73.7% (active).

For the compound `CCCCc1ccc2nc(NC(=O)OC)[nH]c2c1`, the growth is 41%.

In the case of `CC(=O)C1C(=O)C(=O)N(c2cccc([N+](=O)[O-])c2)C1=O` (configuration not stated), the growth is 100%.

Regarding `Cc1cccnc1NC1OC(=O)c2ccccc21` (configuration not stated), the growth was 96.6%.

Turning to `CSc1nc2[nH]ncc2c(=O)[nH]1`, the growth is 107%.
